# High-throughput results as filed in PubChem.
# TPT1 inh = Candida albicans TPT1 enzyme inhibitors, primary screen, biochemical, fluorescence polarization. tRNA 2'-phosphotransferase TPT1 (Candida albicans SC5314). recombinant caTPT1, FP RNA substrate dephosphorylation. inhibition, % at 5 µM. hit rate 0.81% among 300,000. AID 1962, 2009;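 active = inhibition above the mean of all tested compounds plus 3 SD, set per screening campaign, cut at about 24% in these data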;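 note: plate controls were DMSO alone for no effect and ferristatin control at 100 nM for full effect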
# Rpn11 block = Rpn11 (PSMD14) deubiquitinase inhibitors, primary screen, biochemical, fluorescence polarization, uHTS | human 26S proteasome, Ub4-pepOG fluorescence polarization; 20S core pre-blocked with epoxomicin | inhibition, % at 20 µM | hit rate 0.59% among 360,000;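 active = inhibition at 20 µM, scaled to each plate's controls, above about 33%, limit read from the data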
# HNF4A DNA FP = change in binding of human HNF4A to DNA, primary screen, biochemical, fluorescence polarization, FITC-DNA; activity change, % at 10 µM; 1 h; Hepatocyte nuclear factor 4-alpha (Homo sapiens), P41235; AID 1224865, 2016; hit rate 0.3% among 360,000; in the data active = activity change above about 30%, passing the limit was not always enough
# Target sequence (P41235 whole entry, looked up): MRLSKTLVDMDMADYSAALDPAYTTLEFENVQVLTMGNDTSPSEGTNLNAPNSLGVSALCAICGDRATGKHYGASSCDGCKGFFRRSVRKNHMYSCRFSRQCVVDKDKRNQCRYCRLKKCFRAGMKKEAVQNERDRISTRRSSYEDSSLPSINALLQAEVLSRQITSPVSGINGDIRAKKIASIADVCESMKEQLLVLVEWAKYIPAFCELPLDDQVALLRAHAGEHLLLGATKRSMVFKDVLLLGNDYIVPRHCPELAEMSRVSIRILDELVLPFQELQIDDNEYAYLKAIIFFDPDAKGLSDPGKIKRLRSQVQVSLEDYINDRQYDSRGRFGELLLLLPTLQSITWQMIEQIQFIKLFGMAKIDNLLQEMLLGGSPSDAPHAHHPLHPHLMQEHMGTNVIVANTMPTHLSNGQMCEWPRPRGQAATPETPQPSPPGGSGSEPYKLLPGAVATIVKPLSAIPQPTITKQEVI
# Myeloid diff 2 = induction of myeloid progenitor differentiation, primary screen, cell-based, flow cytometry, MLPCN library; ER-HoxA9 myeloid progenitors, lysozyme-GFP differentiation; calls only at 10 µM; hit rate 1% among 360,000; AID 624256, 2012;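 active = normalized GFP-positive differentiation at or above the plate's own cutoff, the solvent-only control mean plus 3 SD; inconclusive = no clear call, values can overlap the other calls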;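 note: cells exposed to compound for four days before flow analysis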
# caTPT1 confirm = Candida albicans TPT1 inhibitors, confirmation, biochemical, fluorescence polarization, triplicate. recombinant caTPT1, RNase T1 coupled. inhibition, % at 5 µM. hit rate 74% among 2,400. shares compounds with TPT1 inh;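 active = inhibition above the primary screen limit, the mean inhibition of all tested compounds plus 3 SD, cut at about 25% in these data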
# RNase T1 inh = RNase T1 inhibitors, counter-screen for TPT1 inhibitor project, biochemical, fluorescence polarization; shares compounds with TPT1 inh; RNase T1 cleavage, 1536-well; inhibition, % at 5 µM; hit rate 83% among 2,400;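 active = inhibition above the solvent-only control well mean plus 3 SD, limit set per screening run, cut at about 23% in these data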;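 note: plate controls were DMSO wells with enzyme for no effect and wells without RNase T1 for full effect; inhibitors block cleavage so intact labeled substrate keeps polarization high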
# Target sequence (P00651 whole entry, looked up): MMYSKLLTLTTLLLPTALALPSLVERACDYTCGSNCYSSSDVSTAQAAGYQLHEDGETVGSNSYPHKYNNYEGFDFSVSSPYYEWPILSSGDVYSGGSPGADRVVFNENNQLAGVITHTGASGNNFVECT
# Numbers without * were called inactive; i = inactive; ? = inconclusive; . = no result given; + = active, no number. An excerpt weighted towards active compounds, which were near 2.1% of everything screened.
SMILES,TPT1 inh,Rpn11 block,HNF4A DNA FP,Myeloid diff 2,caTPT1 confirm,RNase T1 inh
COCCNc1nc2c(c(=O)n(C)c(=O)n2C)n1Cc1cccc(C)c1,-2.6,-0.2,-0.5,i,.,.
Cc1nn(C)c(NC(=O)c2ccccc2Cl)c1Br,0.1,-6.5,-2.1,i,.,.
COc1ccccc1NC(=O)COC(=O)CCc1ccc(S(=O)(=O)N2CCOCC2)cc1,.,1.1,2.4,i,.,.
COc1cc(/C=c2/sc3nc(-c4ccccc4)c(-c4ccccc4)n3c2=O)cc(OC)c1OC,-1.8,4.6,-3.7,i,.,.
CN(C)/N=C/C=C1\CCC/C(=C\c2ccc(F)c(F)c2)C1=O,22.4,25.5,1.8,?,.,.
CC(=O)NN1C(=O)/C(=C\c2ccccc2)SC1=S,2.4,0.5,-2.8,i,.,.
CCOC(=O)C1CCCN(C2=NC(=O)/C(=C/c3ccc(N(C)C)cc3)S2)C1 (configuration not stated),127.8*,.,139.2,i,129.9*,125.9*
CCOc1ccc(N2C(=O)C3Sc4[nH]c(=O)sc4C(/C=C/c4ccccc4)C3C2=O)cc1 (configuration not stated),50.9*,.,34.3,i,34.2*,40.5*
O=[N+]([O-])c1cccc(N=Cc2sc3ccccc3c2O)c1,3.1,.,.,.,.,.
CN(C)c1ccc(/C=C2\SC(=O)N(CCc3nnc(N)s3)C2=O)cc1,99.5*,.,97.2*,i,91.5*,102.4*
CCCn1c2c(c(O)c(C(=O)NC)c1=O)CCCC2,37.8*,34.4,18.7,i,9.2,16.0
Cc1ccc(C2C3=C(CC(C)(C)CC3=O)OC3=C2C(=O)CC(C)(C)C3)cc1,1.1,4.0,-1.5,i,.,.
CCCCC(=O)Nc1ccccc1CC,-2.2,-2.0,4.9,i,.,.
O=C(O)c1ccc(-n2cccc2/C=C2/NC(=O)N(c3ccccc3)C2=O)cc1,-0.9,35.2,-64.4,i,.,.
CC1(C)CC(=O)C(C2=NC3(CCCCCC3)Cc3ccccc32)=C(O)C1,28.2*,5.1,2.5,i,-1.3,4.0
Cc1ccc(NC(=O)CN2C(=O)NC(Cc3ccccc3)C2=O)cc1Cl (configuration not stated),.,-1.6,3.2,i,.,.
COc1ccc(N=Cc2cc3c(cc2O)OC(N)=C(C#N)C3c2ccccc2)cc1 (configuration not stated),55.0*,.,65.9*,i,77.5*,87.5*
Fc1cccc(Cl)c1CSc1ccc(-c2cccnc2)nn1,-1.7,2.2,1.9,i,.,.
N=c1c(S(=O)(=O)c2ccccc2)cc2c(=O)n3ccccc3nc2n1Cc1ccco1,26.3*,12.9,-1.8,i,8.9,17.1
COc1cccc(C2Oc3ccccc3C3CC(c4cccs4)=NN32)c1 (configuration not stated),61.2*,31.7,5.0,i,32.6*,45.8*
Cc1ccc(N2C(=O)N(Cc3ccccc3C)c3ccccc3S2(=O)=O)cc1,-3.6,-2.8,-2.5,i,.,.
COc1ccc(C(=O)C[n+]2cc(Br)cc3ccccc32)cc1[N+](=O)[O-],45.0*,20.8,2.8,i,39.2*,56.1*
CCOC(=O)c1c(N)sc2c1CCN(CCc1ccccc1)C2,27.9*,.,22.5,i,15.8,23.9*
Cc1nc(C)c(Oc2cccc(C(F)(F)F)c2)c(=O)[nH]1,-2.0,-6.1,-4.6,i,.,.
CC(=O)Nc1cccc(C(=O)/C=C/c2ccc(N(C)C)cc2)c1,102.8*,.,83.1*,?,99.9*,99.1*
SMILES,TPT1 inh,Rpn11 block,HNF4A DNA FP,Myeloid diff 2,caTPT1 confirm,RNase T1 inh
CC(=O)NC1=NC(=O)/C(=C/c2cc(C)n(-c3ccc(NC(C)=O)cc3)c2C)S1,67.5*,.,81.9*,i,101.5*,109.0*
CC(C(=O)OCC(=O)Nc1cccc(S(=O)(=O)N(C)C)c1)N1C(=O)c2ccccc2C1=O (configuration not stated),1.2,2.2,-0.3,i,.,.
COc1ccc(/C=C2\CCC/C(=C\C=N\N(C)C)C2=O)cc1,36.8*,.,13.2,i,45.0*,55.5*
CC(C)(C)C1CCc2c(sc(N)c2C(N)=O)C1 (configuration not stated),24.5*,16.0,4.0,i,2.0,6.8
CC[C@@H](NCCCn1cnc2c(SC)ncnc21)c1ccccc1,.,-4.3,4.1,i,.,.
Cc1nc2sc(C(c3ccccc3)N3CCN(c4ccccc4F)CC3)c(O)n2n1 (configuration not stated),-0.3,5.6,4.8,i,.,.
Cc1ccc(C2C3CSCC=C3C(C#N)=C(N)C2(C#N)C#N)cc1 (configuration not stated),27.2*,27.6,16.7,i,18.9,29.4*
COc1ccc(OC)c(N(C(=O)c2ccco2)C(C(=O)NC2CCCC2)c2ccc(N3CCOCC3)cc2)c1 (configuration not stated),-2.6,2.6,-1.2,i,.,.
CN1CCc2c(sc3c2C(=O)NC(c2ccccc2)N3)C1 (configuration not stated),27.3*,17.0,-0.8,i,31.2*,44.5*
CCN(CC)C(=O)CSc1nc2ccccc2c(=O)n1CC,3.8,1.0,-1.6,i,.,.
CN1CCc2c(sc3nc(SCC(N)=O)n(-c4ccccc4)c(=O)c23)C1,44.8*,32.6,20.1,i,103.8*,109.4*
CCn1c(C)c(C2=CCN(S(=O)(=O)c3ccccc3)CC2)c2ccccc21,27.6*,5.9,2.5,i,17.4,28.5*
CCOc1cc2c(C#N)c(N3CCCCC3)nc(N)c2c(N)n1,50.5*,.,30.5,i,49.3*,58.0*
COc1ccccc1NC(=O)C1=C(C)NC(=O)NC1c1cc(C)cs1 (configuration not stated),-3.3,-4.0,-5.7,i,.,.
CC(C)N1CCN(Cc2ccc(OC3CCCC3)cc2)CC1CCO (configuration not stated),0.7,8.2,1.8,i,.,.
O=C(OCCOCCN=C1NS(=O)(=O)c2ccccc21)c1ccc(F)cc1,0.9,-4.0,3.9,i,.,.
Cc1ccc(C2(c3ccccc3)NC(=O)N(CC(=O)N3CC(=O)Nc4ccccc43)C2=O)cc1C (configuration not stated),.,8.8,-3.4,i,.,.
CCn1c2ccccc2c2c3ncc4cccn4c3ccc21,33.0*,.,24.0,+,15.1,22.1*
CC(Cc1ccccc1)C(=O)NCc1ccncc1 (configuration not stated),-1.4,-0.3,3.9,i,.,.
O=C1c2ccccc2S(=O)(=O)c2cc(N3CCN(C(=O)c4ccccc4)CC3)ccc21,34.6*,.,.,.,60.6*,70.3*
CCOc1ccc(N2C(=O)S/C(=C\c3ccc(O)c(OC)c3)C2=O)cc1,65.9*,16.4,10.9,i,48.1*,57.9*
CN1CCc2c(sc3nc(SCC(N)=O)n(-c4ccc(Cl)cc4)c(=O)c23)C1,85.9*,81.4*,43.4*,i,64.4*,77.9*
CCCn1cnc2c(N)c(C)c(C)cc21,-0.5,8.4,-1.7,i,.,.
